Reference: PubChem BioAssay (NCATS)
Inconclusive results are not listed. The source made the active and inactive calls. Calls come from the whole dose curve; as a rule, active = well fitted curve in the direction sought with a large enough effect; inconclusive = small, poorly fitted or top-dose-only effect, or another doubt; inactive = no such curve, though single readings can be large; an effect the other way counts as inactive or inconclusive.

How the values were obtained:
[1] = biological target: Glutathione peroxidase 1 (Homo sapiens) (UniProt P07203); experiment: Primary qHTS Assay for Inhibitors of Recombinant Selenoprotein Glutathione Peroxidase 1 (GPX1) (AID 1845191); note: nearly all actives have a fitted effect of over 65% in size; for activity, negative = inhibition: % is set by controls: 0 for no effect and ±100 for the full control effect
Method in brief: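 NADPH consumption tracked by fluorescence at 340/450 nm between t=0 and t=15 min, room temperature. Final mix: 10 nM GPX1, 100 nM glutathione reductase, 1 mM GSH, 0.5 mM NADPH, 0.5 mM cumene hydroperoxide, 0.01% BSA; 30 min compound–enzyme preincubation.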

[2] = biological target: Phospholipid hydroperoxide glutathione peroxidase GPX4 (Homo sapiens) (UniProt P36969); experiment: Primary qHTS Assay for Inhibitors of Recombinant Selenoprotein Glutathione Peroxidase 4 (GPX4) (AID 1845192); note: nearly all actives have a fitted effect of over 65% in size; for activity change, negative = inhibition: series mostly up to about 50 µM; % is set by controls: 0 for no effect and ±100 for the full control effect
Method in brief: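 NADPH consumption followed by fluorescence at 340/450 nm, t=0 and after 15 min at room temperature. Reaction started with cumene hydroperoxide (0.5 mM final) after 30 min compound–GPX4 preincubation; final 200 nM GPX4, 100 nM GR, 1 mM GSH, 0.5 mM NADPH.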

[3] = biological target: Luciferin 4-monooxygenase (Photinus pyralis) (UniProt P08659); experiment: Primary firefly luciferase (FLuc) qHTS assay for identification of artifact compounds. (AID 1845220); note: nearly all actives have a fitted effect of over 60% in size;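 for activity change, negative = inhibition: series mostly up to about 54 µM; plate controls were DMSO vehicle for no effect and no enzyme for full effect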
Method in brief: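 FLuc 10 nM; luciferin 10 uM; ATP 10 uM; Tris-acetate pH 7.6, Mg-acetate 10 mM; 15 min RT preincubation; 5 min reaction; luminescence.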

[4] = Primary fluorescence-based thiol-reactive (MSTI) qHTS assay for identification of artifact compounds. (AID 1845221); note: nearly all actives have a fitted effect of over 65% in size; note: potency is the fitted concentration of half-maximal effect;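 for activity change, negative = thiol reactive: series mostly up to about 54 µM; thiol-reactive compounds lower the probe fluorescence signal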
Method in brief: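 First, 4 uM MSTI in 2% DMSO/PBS pH 7.4 was dispensed; next, compounds were added; then plates sat 1 h at room temperature without light. Finally, emission at 598 nm was recorded.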

[5] = tested on: Nanoluciferase (engineered Oplophorus gracilirostris luciferase); experiment: Primary Nanoluciferase (NLuc) qHTS assay for identification of artifact compounds. (AID 1845222);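 note: NLuc secreted into diluted conditioned medium of S16 cells; series mostly up to about 54 µM; 0% = DMSO and -100% = no enzyme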
Method in brief: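 NLuc from S16 cell medium (1:55) plus test compounds, 15 min, room temperature. Luminescence after Nano-Glo (1:100) addition, 5 min.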

Sequence of Phospholipid hydroperoxide glutathione peroxidase GPX4 (Homo sapiens) (P36969 whole entry, looked up): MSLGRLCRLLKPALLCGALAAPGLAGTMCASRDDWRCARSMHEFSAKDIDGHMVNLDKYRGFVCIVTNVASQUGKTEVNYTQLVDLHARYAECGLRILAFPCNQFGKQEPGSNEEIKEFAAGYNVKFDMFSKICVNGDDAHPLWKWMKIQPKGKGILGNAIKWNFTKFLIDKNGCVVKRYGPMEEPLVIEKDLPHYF
Sequence of Glutathione peroxidase 1 (Homo sapiens) (P07203 whole entry, looked up): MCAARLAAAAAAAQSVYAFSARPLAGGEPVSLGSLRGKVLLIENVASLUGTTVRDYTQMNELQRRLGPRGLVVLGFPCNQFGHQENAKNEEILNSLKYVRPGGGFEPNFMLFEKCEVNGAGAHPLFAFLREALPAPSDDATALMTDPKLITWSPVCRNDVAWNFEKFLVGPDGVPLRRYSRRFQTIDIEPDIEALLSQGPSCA

C/C=C(\C)C(=O)OC1CC2C(CC=C3CC(OC4CC(OC)C(OC5CC(OC)C(OC6OC(C)C(OC7OC(CO)C(O)C(O)C7O)C(OC)C6O)C(C)O5)C(C)O4)CCC32C)C2(O)CCC(C(C)=O)C12C (configuration not stated)
inactive: Potency [1] | Potency [2] | outcome [3] inactive [at 11.6 µM] | activity change, negative = thiol reactive [4] 19.1% [at 11.5 µM] | activity, negative = inhibition [5] 4.82% [at 11.6 µM]

CC(=O)OC1CC(O)C2(C)C(CC(OC(C)=O)C3(C)C2CCC2(C)C(c4ccoc4)C(=O)C4OC423)C1(C)C (configuration not stated)
inactive: Potency [1] | Potency [2] | Potency [3] | Potency [4] | outcome [5]

Oc1ccc2c3c1O[C@H]1[C@H](N(CCCl)CCCl)CC[C@@]4(O)[C@@H](C2)N(CC2CC2)CC[C@]314
inactive: outcome [1] inactive [at 9.52 µM] | activity change, negative = inhibition [2] -3.35% [at 9.73 µM] | outcome [3] inactive [at 11.6 µM] | activity change, negative = thiol reactive [4] 7.36% [at 11.5 µM] | activity, negative = inhibition [5] 1.59% [at 11.6 µM]

CCN1C[C@]2(COC(=O)c3ccccc3N3C(=O)C[C@H](C)C3=O)CC[C@H](OC)[C@@]34[C@@H]5C[C@H]6[C@H](OC)[C@@H]5[C@](O)(C[C@@H]6OC)[C@](O)([C@@H](OC)[C@H]23)[C@@H]14
inactive: Potency [1] | Potency [2] | Potency [3] | Potency [4] | outcome [5]

C[C@]12CC[C@@H](O)C[C@H]1CC[C@@H]1[C@@H]2CC[C@]2(C)C(=O)CC[C@@H]12
inactive: Potency [1] | Potency [2] | Potency [3] | Potency [4] | outcome [5]

C[N+]1(C)CCCCC1COC(=O)C(O)(c1ccccc1)c1ccccc1 (configuration not stated)
inactive: Potency [1] | Potency [2]

C=C[C@H]1CN2CC[C@H]1C[C@@H]2[C@@H](O)c1ccnc2ccccc12
inactive: Potency [1] | Potency [2] | Potency [3] | Potency [4] | outcome [5]

Clc1ccc(N2C[C@H]3CC[C@@H](C2)N3)nn1
inactive: Potency [1] | Potency [2] | Potency [3] | Potency [4] | outcome [5]

CC(=O)OC1CC(O)C(C)(C)C2CC(OC(C)=O)C3(C)C(CCC4(C)C(c5ccoc5)C(=O)C5OC543)C12C (configuration not stated)
inactive: Potency [1] | Potency [2] | Potency [3] | Potency [4] | outcome [5]

CCCCCOc1cc2c(cc1-c1cc(/C=C/C(=O)O)ccc1O)C(C)(C)CCC2(C)C
inactive: Potency [1] | Potency [2] | Potency [3] | Potency [4] | outcome [5]

C[C@H]1C(=O)O[C@H]2[C@H](O)[C@]34C5OC(=O)[C@]3(O[C@@H]3OC(=O)[C@H](O)C34[C@H](C(C)(C)C)[C@H]5O)C12O (some centres not stated)
inactive: Potency [1] | Potency [2] | Potency [3] | Potency [4] | outcome [5]

CCOc1ccccc1-n1c(C(C)N2CCN(C(=O)COc3ccc(Cl)cc3)CC2)nc2ccccc2c1=O (configuration not stated)
inactive: Potency [1] | Potency [2] | Potency [3] | Potency [4] | outcome [5]

CN1[C@@H]2CC[C@H]1CC(OC(=O)C1C=Nc3ccccc31)C2 (some centres not stated)
inactive: Potency [1] | Potency [2] | Potency [3] | Potency [4] | outcome [5]

C=C1[C@@H]2CC[C@@]3(C)[C@H](c4ccoc4)OC(=O)C[C@]13O[C@H]1CC(=O)C(C)(C)[C@H](C(OC(C)=O)C(=O)OC)[C@]12C (some centres not stated)
inactive: Potency [1] | Potency [2] | Potency [3] | Potency [4] | outcome [5]

COC(=O)C1(C)CCC(O)C2(C)c3c(O)cc(C(C)C)cc3C(O)C(OC(C)=O)C12 (configuration not stated)
inactive: Potency [1] | Potency [2] | Potency [3] | Potency [4] | outcome [5]

COC(=O)C1(C)CCC(=O)C2(C)c3c(O)cc(C(C)C)cc3C(O)C(OC(C)=O)C12 (configuration not stated)
inactive: Potency [1] | Potency [2] | Potency [3] | Potency [4] | outcome [5]

CC(N)Cc1c[nH]c2ccccc12 (configuration not stated)
inactive: Potency [1] | Potency [2] | Potency [3] | Potency [4] | outcome [5]

C=C[C@H]1[C@H](O[C@@H]2O[C@H](CO)[C@@H](O)[C@H](O)[C@H]2O)OC=C2C(=O)OCC[C@H]21
inactive: Potency [1] | Potency [2] | Potency [3] | Potency [4] | outcome [5]

C=C(C)[C@H]1O[C@H]2CC[C@@]3(C)[C@@](O)(CC[C@H]4[C@@H]5OC(C)(C)[C@H]6C[C@@H]7C(=C)Cc8c(Cl)cc9[nH]c(c5c9c8[C@@]76O)[C@@]43C)[C@]23O[C@@H]3[C@H]1O
inactive: Potency [1] | Potency [2] | Potency [3] | outcome [5]
active: Potency [4] 6.3 µM

CCC(C)(C#N)O[C@@H]1O[C@H](CO)[C@@H](O)[C@H](O)[C@H]1O (some centres not stated)
inactive: Potency [1] | Potency [2] | Potency [3] | Potency [4] | outcome [5]

COc1ccccc1CN[C@H]1C2CCN(CC2)[C@H]1C(c1ccccc1)c1ccccc1
inactive: Potency [1] | Potency [2] | Potency [3] | Potency [4] | outcome [5]

CCN1C[C@]2(COC)[C@H](O)C[C@H](OC)[C@]34[C@@H]5C[C@]6(O)[C@H](OC(=O)c7ccccc7)[C@@H]5[C@@](O)([C@H]([C@H](OC)[C@H]23)[C@@H]14)[C@@H](O)[C@@H]6OC
inactive: Potency [1] | Potency [2] | Potency [3] | Potency [4] | outcome [5]
